Source: PubChem BioAssay (NCI)
Compounds without any hit were thinned out: in the full panel of roughly 79,000, 15% have a hit. Active and inactive are the calls of the source. Rule as the data show it: active = growth inhibition above about 70%; inactive = the rest.

What was measured:
[1] = NCI Yeast Anticancer Drug Screen. Data for the rad50 strain (AID 155);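 also: 0% = growth of vehicle-only cultures of the same strain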; conditions: S. cerevisiae rad50 strain growth inhibition; at 50.0 µM; stronger effect = higher value
Summary of the method: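 Inhibition values express reduced yeast growth in compound-treated cultures relative to vehicle-treated controls.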

[2] = NCI Yeast Anticancer Drug Screen. Data for the mec2-1 strain (AID 157); conditions: S. cerevisiae mec2-1 strain, at 50.0 µM, stronger effect = higher value
Summary of the method: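 mec2-1 yeast strain, carrying an alteration in DNA damage repair or cell cycle control, was exposed to compounds; growth inhibition was measured relative to vehicle-treated controls.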

[3] = NCI Yeast Anticancer Drug Screen. Data for the sgs1 mgt1 strain (AID 161);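 also: 0% = growth of cultures given vehicle only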; conditions: S. cerevisiae sgs1 mgt1 strain, at 50.0 µM, stronger effect = higher value
Summary of the method: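 Compounds are added to genetically altered yeast, and growth is compared with cultures given vehicle alone to give percent inhibition.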

[4] = NCI Yeast Anticancer Drug Screen. Data for the cln2 rad14 strain (AID 165);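 also: 0% = growth equal to vehicle treated cultures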; conditions: S. cerevisiae cln2 rad14 strain, at 50.0 µM, stronger effect = higher value
Summary of the method: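 Yeast carrying cln2 and rad14 alterations (cell cycle control and DNA damage repair) were exposed to compounds. Growth inhibition was measured against vehicle-treated controls.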

[5] = NCI Yeast Anticancer Drug Screen. Data for the bub3 strain (AID 167); conditions: S. cerevisiae bub3 mutant strain, at 50.0 µM, stronger effect = higher value
Summary of the method: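 Steps: expose the mutant yeast strain to compound; grow alongside vehicle-treated cultures; measure growth; express inhibition against the vehicle cultures.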

[6] = NCI Yeast Anticancer Drug Screen. Data for the mlh1 rad18 strain (AID 175); conditions: S. cerevisiae mlh1 rad18 strain growth inhibition; at 50.0 µM; stronger effect = higher value
Summary of the method: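 Growth inhibition of the yeast strain was measured after compound exposure and expressed relative to vehicle-treated controls. The strain carries defined defects in DNA damage repair.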

Measured: growth inhibition

Cc1c(C(=O)Nc2ccccc2)nnn1-c1ccnc2cc(C(F)(F)F)ccc12
inactive: [1] -13.8% | [2] -6.75% | [3] -8.85% | [4] -4.05% | [5] -5.6% | [6] 2%

O=C(O)CCNC(=O)c1ccccc1O
inactive: [1] -41.5% | [2] -8.5% | [3] -17.1% | [4] -53.8% | [5] -18.1% | [6] -56.8%

COc1ccccc1C1OC(C)C(C)O1 (stereo unspecified)
inactive: [1] -16.1% | [2] -10.7% | [3] -7.35% | [4] 5.5% | [5] -25.9% | [6] -16.3%

O=C(CN1CCN(c2cccc(Cl)c2)CC1)N1CCc2c([nH]c3ccccc23)C1c1cccnc1 (stereo unspecified)
inactive: [1] -15.3% | [2] -30.8% | [3] 1.6% | [4] 6% | [5] -2.25% | [6] -16.9%

CCCCCCC1(/C=C/c2ccc(Cl)c(Cl)c2)OCCCO1
inactive: [1] 6.15% | [2] 12.2% | [3] 12.6% | [4] -1.55% | [5] 3.2% | [6] 8.1%

CC(C)OP(=O)(OC(C)C)C([CH2][Sn]([CH3])([CH3])[Cl])P(=O)(OC(C)C)OC(C)C
inactive: [1] 5.75% | [2] -0.8% | [3] 0.45% | [4] 0.25% | [5] -2.1% | [6] -1.45%

CCCCn1c2nc(=O)n(C)c(=O)c-2cc2ccccc21
inactive: [1] 29% | [2] 16.7% | [3] 22.6% | [4] -25.4% | [5] 17.8% | [6] 34.7%

CC1(C)OCN(c2ccc(Cl)cc2)Cn2c1nc1ccccc12
inactive: [1] -6.65% | [2] 8.2% | [3] -22.8% | [4] 2.5% | [5] -25.9% | [6] -9.25%

CC(COCc1ccccc1)NCc1ccccc1 (stereo unspecified)
inactive: [1] -7.35% | [2] -27.6% | [3] 9.3% | [4] -9.15% | [5] -3.35% | [6] 13.2%

CC1=C(C(=O)NNC(=O)CC#N)CC(C(=O)NNC(=O)CC#N)=C(C)N1
inactive: [1] -27.7% | [2] -43.8% | [3] -20.8% | [4] -24.6% | [5] -27.4% | [6] -0.05%

OC1CSc2ccccc2-n2cccc21 (stereo unspecified)
inactive: [1] 25.8% | [2] 6.4% | [3] 21.8% | [4] 32.9% | [5] 6.75% | [6] 16.4%

COC(=O)/C(=N/NC(N)=O)C(C(=O)OC)C(=O)C(=O)Nc1ccc(Cl)cc1 (stereo unspecified)
inactive: [1] 1.4% | [2] -21.8% | [3] -16.9% | [4] 13.8% | [5] -14.4% | [6] -34.5%

O=c1[nH]c2cc(Cl)ccc2nc1/C=C(\O)c1ccccc1
inactive: [1] 1.35% | [2] -18.9% | [3] -5.9% | [4] 4.55% | [5] -19.1% | [6] 20.1%

CC(O)C(F)(F)F (stereo unspecified)
inactive: [1] 18.2% | [2] -8.8% | [3] 7.65% | [4] 15.9% | [5] -3.75% | [6] 21.8%

CCOC(=O)C(N)C(O)c1ccncc1 (stereo unspecified)
inactive: [1] -8% | [2] -2.45% | [3] -4.25% | [4] -19.8% | [5] 1.5% | [6] 2.2%

CCN=C1Nc2ccccc2-n2c(nn3nc4ccccc4c23)N1CC
inactive: [1] -13.1% | [2] -26.4% | [3] -42% | [4] -24.3% | [5] -41% | [6] -51.7%

CCOC(=O)C(CCC(c1ccc(OC)cc1)c1ccc(OC)cc1)C(=O)OCC
inactive: [1] 29.7% | [2] -8.15% | [3] 10.2% | [4] 2.05% | [5] 27.6% | [6] -18.2%

c1ccc(COC(c2ccccc2)(c2ccccc2)c2ccccc2)cc1
inactive: [1] -0.45% | [2] -2.2% | [3] 10.4% | [4] -8.55% | [5] -0.85% | [6] 27.9%

O=C(C[n+]1ccccc1CCCO)c1ccc(F)cc1
inactive: [1] 3.55% | [2] -19.7% | [3] 4.6% | [4] 28.3% | [5] 3% | [6] 8.45%

CC(=O)OC1C(COC(N)=O)OC(n2c(-c3ccc(C)cc3)cc(-c3ccccc3)c(C#N)c2=O)C(OC(C)=O)C1OC(C)=O (stereo unspecified)
inactive: [1] -18.4% | [2] 7.25% | [3] 4.75% | [4] 22.4% | [5] 26.9% | [6] 11.3%

CCCCN(CCCC)CC(O)C=O (stereo unspecified)
inactive: [1] -7.95% | [2] -3.95% | [3] -0.5% | [4] -4.85% | [5] -8.4% | [6] 2.95%

CC(=O)OC1CCC2(C)C(=CCC3C2CCC2(C)C3CC(Br)C2(O)C(C)=O)C1 (stereo unspecified)
inactive: [1] 41.9% | [2] 24.1% | [3] 15% | [4] 17.7% | [5] 4.1% | [6] 30.4%

COC1=CC(=O)C(C)=CC1=O
inactive: [1] -2.1% | [2] 2.65% | [3] 3.5% | [4] 7.35% | [5] 16.3% | [6] 7.5%

CN(C)CCSc1nc2ccccc2o1
inactive: [1] 12.2% | [2] 20.8% | [3] 27.7% | [4] 21.1% | [5] 16.9% | [6] 32.9%

O=C(O)C(O)C(O)C(O)C(O)C(=O)O (stereo unspecified)
inactive: [1] 7.35% | [2] -13.1% | [3] 12% | [4] -1.55% | [5] -5.1% | [6] 3.15%

CCN1CCCC(C#N)(c2ccccc2)CC1 (stereo unspecified)
inactive: [1] 14.1% | [2] 7.45% | [3] 14.5% | [4] 8.9% | [5] 3.2% | [6] -4.1%

CCC(C#N)(c1ccccc1)N(CCc1ccccc1)C(=O)c1ccccc1 (stereo unspecified)
inactive: [1] -5.8% | [2] -0.5% | [3] -12.9% | [4] -20.9% | [5] -13.2% | [6] -22.1%

O=S(=O)(CS(=O)(=O)c1ccc(Br)cc1)c1ccc(Br)cc1
inactive: [1] 1.4% | [2] 33.1% | [3] -14.6% | [4] 20.8% | [5] 4.6% | [6] 12%

CN(C)CCC(/C=C/c1ccccc1)=N\Nc1ccccc1
inactive: [1] 19.6% | [2] -14.9% | [3] -11.9% | [4] 5.5% | [5] -12.8% | [6] 36.5%

CCO/C(=C/[S+](C)C)c1ccccc1
inactive: [1] 0.55% | [2] -4.4% | [3] -19.9% | [4] 2.95% | [5] 9.3% | [6] 5.35%

CN(CC(=O)c1ccc(I)cc1)Cc1ccccc1
inactive: [1] 28.1% | [2] -1.25% | [3] 16.4% | [4] -5.9% | [5] 12.8% | [6] 45.7%

CCCCCCCCCCCCCCCCCCNC(=S)/N=C\C(C(=O)Nc1ccccc1C)=C(/C)O
inactive: [1] -9.8% | [2] -11.8% | [3] 5.85% | [4] 0.55% | [5] -21.4% | [6] -5.65%

c1ccc(Nc2cc(Nc3ccccc3)ncn2)cc1
inactive: [1] 4.4% | [2] -20.5% | [3] 3.8% | [4] -6.5% | [5] -2.2% | [6] 2.35%

COC(=O)CC1C(OC)OC23CCC1C2(C)CCC1C3CCC2CC(OC(C)=O)CCC21C (stereo unspecified)
inactive: [1] 28.1% | [2] 3% | [3] 13.8% | [4] -30.2% | [5] -1.7% | [6] 8.5%

COc1ccc(N=Nc2c(C)c(C#N)c(=S)n(C3OC(COC(C)=O)C(OC(C)=O)C(OC(C)=O)C3OC(C)=O)c2-c2ccccc2)cc1 (stereo unspecified)
inactive: [1] -8.55% | [2] -8.9% | [3] -20.6% | [4] 9.05% | [5] 8% | [6] -5.1%

Nc1ccc2c(c1)C(=O)c1ccccc1C2=O
inactive: [1] 4.4% | [2] -1.55% | [3] -12.9% | [4] 6.55% | [5] 8.95% | [6] -0.55%
